Records with an inconclusive call do not appear. Where a call stands in place of a potency, no number is given. Calls of active or inactive are those of the source. Calls follow the shape of the dose curve; as a rule, active = well fitted inhibition curve with a large enough effect; inconclusive = small, poorly fitted or top-dose-only effect; inactive = no such curve, though single readings can be large or run the other way.

This note sets out measurements from PubChem BioAssay AID2537 (National Center for Advancing Translational Sciences (NCATS), 2010).

Polyunsaturated fatty acid lipoxygenase ALOX15B (Homo sapiens), sequence (O15296 whole entry, looked up): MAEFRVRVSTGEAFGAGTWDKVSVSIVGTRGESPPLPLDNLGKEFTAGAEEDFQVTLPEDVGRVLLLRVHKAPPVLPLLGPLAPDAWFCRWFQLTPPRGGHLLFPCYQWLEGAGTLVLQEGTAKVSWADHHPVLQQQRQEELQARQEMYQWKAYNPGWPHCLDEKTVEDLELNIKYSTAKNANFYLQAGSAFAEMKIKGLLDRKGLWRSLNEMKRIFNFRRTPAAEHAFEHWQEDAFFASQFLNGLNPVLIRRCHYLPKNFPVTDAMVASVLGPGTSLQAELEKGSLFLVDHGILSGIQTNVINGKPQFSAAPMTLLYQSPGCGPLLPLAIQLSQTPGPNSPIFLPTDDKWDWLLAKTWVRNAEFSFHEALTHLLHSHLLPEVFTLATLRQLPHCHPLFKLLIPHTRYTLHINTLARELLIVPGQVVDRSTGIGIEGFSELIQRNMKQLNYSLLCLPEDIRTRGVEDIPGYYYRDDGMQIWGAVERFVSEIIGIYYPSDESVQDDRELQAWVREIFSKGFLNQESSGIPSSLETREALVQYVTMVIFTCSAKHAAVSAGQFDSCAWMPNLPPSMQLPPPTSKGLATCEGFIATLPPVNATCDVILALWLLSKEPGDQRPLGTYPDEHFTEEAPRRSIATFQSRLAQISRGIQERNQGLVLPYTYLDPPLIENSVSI

The target of this assay is Polyunsaturated fatty acid lipoxygenase ALOX15B (Homo sapiens) (UniProt O15296). Briefly: Confirmation qHTS Assay for Inhibitors of 15-hLO-2 (15-human lipoxygenase 2). The note with it: purified 15hLO-2, xylenol orange hydroperoxide absorbance; series mostly up to 57.1 µM. The procedure:
Human lipoxygenase 15hLO-2 is a member of the closely related lipoxygenase family of enzymes which catalyze the site-specific oxidation of arachidonic acid to various hormone precursor molecules and as such is a candidate for drug development in a variety of disease areas, such as cancer and inflammation. Inhibition of 15hLO-2 activity was screened by utilizing arachidonic acid as a substrate. The extent of hydroperoxide product formation was measured by a secondary chromogenic reaction in which xylenol orange (XO, Sigma-Aldrich, cat. number 39,818-7) reacts with the ferric ions produced from the reaction between the hydroperoxide and ferrous ions. The Fe(III)-XO complex is characterized with red-shifted absorbance at 560 nm. A purified preparation of human 15hLO-2 was supplied by Professor Ted Holman, University of California, Santa Cruz. NIH Molecular Libraries Screening Centers Network [MLSCN] NIH Chemical Genomics Center [NCGC] MLSCN Grant: MH081283-01A1 PI Name: Holman, T.R., University of California, Santa Cruz
Assay Protocol: Buffer: 25 mM Hepes pH 7.5, 0.01% Triton X-100. Reagents/Controls: Buffer in columns 3 and 4 as negative control (no enzyme). Substrate solution: 45 uM arachidonic acid (Sigma-Aldrich, St. Louis, MO) final concentration dispensed throughout the plate. Enzyme: 50 nM 15hLO-2 final concentration in columns 1, 2, 5-48. Column 1 is neutral (100% activity). Column 2 contained pin-transferred titration of NDGA (nordihidroguaiaretic acid, Sigma-Aldrich, N 5023, top concentration 10 mM in DMSO, then 1:2 dilution in duplicate). (Dilution factor: 23 nL into 4 uL.) Chromogenic detection reagent (divalent iron/xylenol orange, Fe-XO): 200 uM xylenol orange plus 300 uM ferrous ammonium sulfate prepared freshly in 50 mM sulfuric acid. Assay Steps: Three uL of enzyme were dispensed to 1536-well Greiner black clear bottom plates. Compounds and controls (23 nL) were transferred via Kalypsys PinTool. The plates were incubated for 15 min at room temperature, and then 1 uL of substrate solution was added to start the reaction. After room temperature incubation for 90 minutes, 4 uL of Fe-XO solution was added to each well followed by a short spin (1000 rpm, 15 sec) and the plates were then incubated for 30 min. The absorbance at 405 and 573 nm were measured using ViewLux (Perkin-Elmer) High-throughput CCD imager and absorbance protocol settings. The 573-to-405 absorbance ratio was used to compute reaction progress.
On the technique in general: Quantitative high-throughput screening tests each substance at several concentrations.
With `CN(C)/C=C/C(=O)c1ccc(Cl)cc1`, the Potency result was “inactive”.

For the molecule `CC1=NOC(=O)/C1=C\c1ccc(-c2cccc(Cl)c2)o1`, the Potency is 4.47 µM (active).

Consider `CCC(=O)N(Cc1cc(=O)[nH]c2ccccc12)C1CCCCC1`, for which the Potency result is “inactive”.

As for `NC(=O)c1cccc2c3c([nH]c12)CCCC3`, the Potency result is “inactive”.

Take `COCCSc1ccccc1C(=O)NCc1ccco1`: the Potency result was “inactive”.

Consider `Oc1ccc(CNc2ccccc2)c2cccnc12`, for which the Potency entry was “inactive”.

For the molecule `CCOc1cc(-c2cc(-c3ccc(N)cc3)nc(N)c2C#N)ccc1O`, the Potency entry is “inactive”.

Regarding `Cc1ccc(SCCNC(=S)Nc2ccc(C)c(C)c2)cc1`, the Potency was 25.1 µM (active).

Consider `O=C(Cc1cc(=O)[nH][nH]1)N/N=C/C=C/c1ccccc1`, for which the Potency result was “inactive”.

In the case of `Cc1noc(C)c1-c1nc(N(C)Cc2ccco2)c2ccccc2n1`, the Potency result was “inactive”.

Turning to `O=C(c1ccncc1)N1CCC2(CCCN(Cc3nccs3)C2)CC1`, the Potency result is “inactive”.

`Cc1cccc(NC(=O)CSC(N)=O)c1C`: the Potency entry was “inactive”.

Regarding `O=C(Nc1nc2n(n1)C(c1ccccc1)CC(c1ccc(Cl)cc1)N2)c1ccco1` (stereo not given), the Potency result is “inactive”.

With `Cc1ccc(C)c(NC(=S)NNC(=O)c2csc3c2CCC(C)C3)c1` (stereo not given), the Potency result is “inactive”.

Take `Cc1ccc(OCC(=O)Nc2ccc(N3CCCC3)cc2)cc1C`: the Potency result is “inactive”.

Regarding `COc1cccc(-c2nccc(NCc3ccccc3OC)n2)c1`, the Potency entry is “inactive”.

On to `Oc1ccc2ccccc2c1CNc1cnc2ccccc2c1`, for which the Potency entry was “inactive”.

As for `Cc1c(N/C=C/C(=O)c2cccs2)c(=O)n(-c2ccccc2)n1C`, the Potency result was “inactive”.

As to `CC1=CC(C)(C)Nc2ccc(OC(=O)CN3C(=O)c4cccc5cccc(c45)C3=O)cc21`, the Potency was 12.6 µM (active).

Consider `COc1ccc(C(C[N+](=O)[O-])c2c(-c3ccccc3)cc3ccccn23)c(OC)c1` (stereo not given), for which the Potency result was “inactive”.

On to `Cc1cc(Nc2nnnn2-c2ccccc2)n(-c2ccc(Cl)cc2)n1`, for which the Potency entry was “inactive”.

As for `CC(=O)NCCNc1ncncc1-c1ccc(N(C)C)cc1`, the Potency result was “inactive”.

Turning to `CCOC(=O)c1ccc(N2CSC3=C(C#N)C(c4ccc(OC)cc4OC)CC(=O)N3C2)cc1` (stereo not given), the Potency result is “inactive”.

Turning to `Cc1csc(-c2coc3cc(O)cc(C)c3c2=O)n1`, the Potency result is “inactive”.

Turning to `Clc1ccc(NNc2ccnc3cc(Cl)ccc23)cc1`, the Potency result was “inactive”.

With `OC1(c2cccc(C(F)(F)F)c2)CCN(c2ncnc3c2[nH]c2ccc(F)cc23)CC1`, the Potency result is “inactive”.

For `O=C1C2C3CCCC3=C3CCCC3C2C(=O)N1c1cccc(Cl)c1` (stereo not given), the Potency entry was “inactive”.

As to `O=c1c(-c2ccc3c(c2)OCCO3)coc2cc(O)cc(O)c12`, the Potency result was “inactive”.

As to `Cc1cccc(CNc2ncnc3ccc(-c4ccc5c(c4)OCO5)cc23)c1`, the Potency result was “inactive”.

Consider `COc1ccccc1CNc1ncncc1-c1ccoc1`, for which the Potency entry was “inactive”.

Consider `COC(=O)c1ccc(C(=S)N2CCOCC2)cc1`, for which the Potency entry was “inactive”.

Regarding `CCCCn1c(Cc2ccccc2)n[nH]c1=S`, the Potency entry was “inactive”.

For `O=C(C1=C(O)C(=O)N(Cc2ccco2)C1c1cccnc1)c1cc2ccccc2o1` (stereo not given), the Potency entry is “inactive”.

`CC(=O)[C@@H]1[C@@H]2C(=O)N(Cc3ccccc3)C(=O)[C@@H]2C2c3ccccc3C=CN21` (stereo not given in full): the Potency entry was “inactive”.

Regarding `Cc1ccc(-c2ccc(/C=C3\C(=O)ON=C3c3ccccc3)o2)c([N+](=O)[O-])c1`, the Potency is 3.16 µM (active).

For `Cc1cc(/C=N/NC(=O)Cn2c3ccccc3c(=O)c3ccccc32)c(C)n1-c1ccccc1`, the Potency is 7.08 µM (active).

For the molecule `N=c1c(C(=O)NC2CCCC2)cc2c(=O)n3ccccc3nc2n1C1CCCC1`, the Potency result is “inactive”.

As for `O=C(CC1C(=O)N(c2ccc(Cl)cc2)C(=S)N1CCc1ccncc1)Nc1ccc(F)cc1` (stereo not given), the Potency entry is “inactive”.

Regarding `CCOc1ccc(NS(=O)(=O)c2ccc3[nH]cc(C(=O)N(CC)CC)c(=O)c3c2)cc1`, the Potency entry was “inactive”.

As to `O=C(Nc1nnc(-c2ccco2)s1)C1CCCCC1`, the Potency was 1 µM (active).
